Measured values taken from PubChem BioAssay.
Results filed as inconclusive are left out. Activity calls are given as the source filed them. Rule as the data show it, unless noted: active = inhibition above about 80%; inactive = the rest.

How the values were obtained:
[1] = viability loss in pontine glioma line – cell-based, SU-DIPG-XVII, MIPE5.0, CellTiter-Glo, qHTS, dose response (AID 1347060; cut-off not given, nearly all actives have AC50 up to about 26 µM;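 as to AC50: cells exposed to compound for 48 hours before viability readout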); settings: CellTiter-Glo ATP luminescence
[2] = viability loss in pontine glioma line – cell-based, SU-DIPG-XXV, MIPE5.0, CellTiter-Glo, qHTS, dose response (AID 1347065; cut-off not given, nearly all actives have AC50 up to about 26 µM;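 also: cells exposed to compound for 48 hours before ATP readout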); settings: CellTiter-Glo ATP luminescence
[3] = growth inhibition of DIPG cells – cell-based, MIPE5.0 library, qHTS (AID 1347068; cut-off not given, nearly all actives have IC50 up to about 30 µM); settings: SU-DIPG-XXV viability
[4] = JHH-DIPG-1 glioma cell viability, MIPE5.0 library, CellTiter-Glo luminescence, qHTS (AID 1347067; cut-off not given, nearly all actives have AC50 up to about 26 µM;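 also: cells exposed to compound for 48 hours before readout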); settings: JHH-DIPG-1 glioma viability, CellTiter-Glo ATP luminescence
[5] = growth inhibition, single agent or in combination, cell-based, chromothripsis tumors, cisplatin or BGB combos (AID 1671449); settings: LFS_MB_P medulloblastoma cells;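 also: cells exposed for 96 hours; 0% = vehicle DMSO and 100% = killing by high DMSO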
[6] = growth inhibition, single agent and combos, cell-based, chromothripsis tumors, cisplatin or BGB combos (AID 1671450); settings: HDN33 neuroblastoma cells, stronger effect = higher value;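 also: cells exposed to compound for four days; 0% = vehicle DMSO and 100% = cell killing by high DMSO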
[7] = growth inhibition, single agents and combos, ICB984, cell-based, cisplatin or BGB combos, synergistic combos for chromothripsis tumors (AID 1671451; call rule not given here;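 also: cells exposed for 96 hours before readout; 0% = vehicle DMSO and 100% = killing by high DMSO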); settings: ICB984 medulloblastoma cells, drug combinations, stronger effect = higher value
[8] = growth inhibition, single agents and combos, LFS_MB_1R, cell-based, cisplatin or BGB combos, synergistic combos for chromothripsis tumors (AID 1671452); settings: LFS_MB_1R medulloblastoma cells, stronger effect = higher value;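 also: cells exposed for 96 hours before readout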
[9] = growth inhibition, single agents and combos, HTB85, cell-based, BGB or cisplatin IC20 combos, synergistic combos for chromothripsis tumors (AID 1671453); settings: HTB85 osteosarcoma cells, drug combinations, stronger effect = higher value;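 also: cells exposed for 96 hours before readout; 0% = vehicle DMSO and 100% = high DMSO killing control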
[10] = growth inhibition, single agents and combos, CRL2098, cell-based, BGB or cisplatin IC20 combos, synergistic combos for chromothripsis tumors (AID 1671454); settings: CRL2098 osteosarcoma cells, drug combinations, stronger effect = higher value;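 also: cells exposed for 96 h before readout; 0% = vehicle DMSO and 100% = killing by high DMSO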
[11] = growth inhibition, single agents and combos, HD-MB03, cell-based, BGB or cisplatin IC20 combos, synergistic combos for chromothripsis tumors (AID 1671455; in the data active = inhibition above about 83%;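 also: 0% = vehicle DMSO and 100% = high DMSO as cytotoxic control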); settings: HD-MB03 medulloblastoma cells, stronger effect = higher value
[12] = growth inhibition, single agents and combos, UWB1.289, cell-based, BGB or cisplatin combos, synergistic combos for chromothripsis tumors (AID 1671456); settings: UWB1.289 ovarian carcinoma cells, stronger effect = higher value;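 also: cells exposed to compound for four days; 0% = vehicle DMSO and 100% = killing by high DMSO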
[13] = growth inhibition, single agents and combos, LFS_MB_2R, cell-based, cisplatin combos, synergistic combos for chromothripsis tumors (AID 1671457); settings: LFS_MB_2R medulloblastoma cells, stronger effect = higher value;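 also: cells exposed to compound for four days before readout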
[14] = growth inhibition, MDA-MB-436, cell-based, BGB or cisplatin combos, synergistic combos for chromothripsis tumors (AID 1671458; call rule not given here;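 also: cells exposed for 96 hours; 0% = vehicle DMSO and 100% = killing by high DMSO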); settings: MDA-MB-436 breast carcinoma growth inhibition, drug combinations, stronger effect = higher value
[15] = UWB1.289_BRCA1 ovarian cancer growth, cell-based, BGB or cisplatin combinations (AID 1671459); settings: UWB1.289 BRCA1 ovarian carcinoma, drug combinations, stronger effect = higher value
[16] = drug combination toxicity in non-malignant astrocytes – cell-based, BGB or cisplatin IC20 combos, cytotoxicity control for chromothriptic childhood tumor combination screen (AID 1671460); settings: Human astrocytes, viability inhibition, drug combinations, at 0.5 µM, stronger effect = higher value;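 also: cells exposed to compounds for 96 hours before viability readout; 0% = vehicle and 100% = killing control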
[17] = BT084 cell growth, single and combined drugs, ICGC_MB145, cisplatin and BGB IC40 combos (AID 1671461); settings: BT084 medulloblastoma cells, drug combinations, stronger effect = higher value;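 also: cells exposed to drugs for 96 hours; 0% = vehicle DMSO and 100% = high DMSO full killing control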
[18] = RCMB18 cell growth, single agent and combined, cisplatin and BGB IC40 combos (AID 1671462); settings: RCMB18 medulloblastoma cells, stronger effect = higher value;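 also: cells exposed to compound for four days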
[19] = CRL1545 cell growth, single agent and combined, cisplatin and BGB IC20 combos (AID 1671464); settings: CRL1545 osteosarcoma cells, stronger effect = higher value;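 also: cells exposed to compound for 96 hours before readout; 0% = vehicle DMSO and 100% = high DMSO killing control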
[20] = measured here: combination with BGB IC40, at 0.05 µM
[21] = measured here: with BGB IC20 combination, at 0.5 µM
[22] = measured here: with cisplatin IC20 combination, at 0.5 µM
[23] = measured here: combination with cisplatin, at 0.5 µM
[24] = measured here: combination with cisplatin, at 5 µM

In the case of `CCCOc1ccn2c(C(C)=O)cc(-c3ccccc3S(C)(=O)=O)c2c1`, the outcome [1] is reported as “inactive”, the outcome [2] is reported as “inactive” and the outcome [3] is reported as “inactive”.

For `CN[C@@H]1CN(c2ccc3c(=O)c(C(=O)O)cn(-c4nccs4)c3n2)C[C@H]1OC`, the AC50 [1] was 910 nM (active), the AC50 [2] was 5.74 µM (active) and the AC50 [4] was 9.1 µM (active). The inhibition ([5]; at 0.5 µM, stronger effect = higher value) was -19.9% (inactive), the inhibition ([5]; measured here: combination with BGB IC20, at 0.005 µM) was -32.1% and the inhibition ([5]; measured here: combination with BGB IC40, at 0.005 µM) was -41.7%. It also gave an inhibition [5, 20] of -39.5%, an inhibition ([5]; measured here: combination with cisplatin, at 0.5 µM, stronger effect = higher value) of -37.3% and an inhibition ([5]; measured here: combination with cisplatin, at 5 µM, stronger effect = higher value) of 59.3%. The inhibition ([6]; BGB combo, at 5 µM) was 99.1%, the inhibition ([6]; at 0.5 µM) was 57% (inactive) and the inhibition ([6]; cisplatin combo, at 5 µM) was 99.4%. For the same compound, the inhibition [6, 21] was 48.4%, the inhibition [6, 22] was 56.4% and the inhibition ([6]; single agent, at 5 µM) was 99.6%. For the same compound, the inhibition ([7]; BGB IC20 combo, at 0.005 µM) was 19.2%, the inhibition ([7]; BGB IC40 combo, at 0.005 µM) was -11.4% and the inhibition ([7]; BGB IC40 combo, at 0.05 µM) was 100%. For the same compound, the inhibition ([7]; at 0.5 µM) was -34.8% (inactive), the inhibition ([7]; cisplatin combo, at 0.05 µM) was 100% and the inhibition ([7]; cisplatin combo, at 0.5 µM) was -31.3%. The inhibition ([7]; cisplatin combo, at 5 µM) was -34.3%, the inhibition ([7]; measured here: 5 uM single agent, at 5 µM) was -6.89% and the inhibition ([8]; at 0.5 µM) was 3.38% (inactive). For the same compound, the inhibition [8, 20] was 4.5%, the inhibition [8, 23] was 47.4% and the inhibition [8, 24] was 92.8%. For the same compound, the inhibition ([9]; at 0.5 µM) was 51.4% (inactive), the inhibition ([9]; measured here: with BGB IC20, at 0.5 µM) was 49.9% and the inhibition ([9]; measured here: with BGB IC20, at 5 µM) was 99.2%. It also gave an inhibition ([9]; measured here: with cisplatin IC20, at 0.5 µM) of 42.9%, an inhibition ([9]; measured here: with cisplatin IC20, at 5 µM) of 99.3% and an inhibition ([9]; single agent, at 5 µM) of 99.2%. The inhibition ([10]; at 0.5 µM) was 18.1% (inactive), the inhibition ([10]; measured here: combination with BGB at IC20, at 0.5 µM) was 27.9% and the inhibition ([10]; measured here: combination with cisplatin at IC20, at 0.5 µM) was -2.11%. For the same compound, the inhibition ([11]; at 0.5 µM) was 72.5% (inactive), the inhibition ([11]; measured here: combo with BGB at IC20, at 0.5 µM) was 63.8% and the inhibition ([11]; measured here: combo with cisplatin at IC20, at 0.5 µM) was 74.4%. The inhibition ([12]; at 0.5 µM) was 14.7% (inactive), the inhibition ([12]; measured here: inhibition with BGB combination, at 0.05 µM) was -25.3% and the inhibition ([12]; measured here: inhibition with cisplatin combination, at 0.05 µM) was -22.6%. The inhibition ([13]; at 0.5 µM) was -28.9% (inactive), the inhibition [13, 23] was -26% and the inhibition [13, 24] was 34.8%. For the same compound, the inhibition ([14]; at 0.5 µM) was 25.6% (inactive), the inhibition ([14]; measured here: BGB combination, at 0.5 µM) was 14% and the inhibition ([14]; measured here: BGB combination, at 5 µM) was 70.2%. The inhibition ([14]; measured here: cisplatin combination, at 0.5 µM) was 8.1%, the inhibition ([14]; measured here: cisplatin combination, at 5 µM) was 85.8% and the inhibition ([15]; BGB combination, concentration series, at 5 µM) was 94.6%. The inhibition ([15]; at 0.5 µM) was 13.7% (inactive), the inhibition ([15]; cisplatin combination, concentration series, at 5 µM) was 98.3% and the inhibition [16] was 33.4% (inactive). The inhibition ([16]; measured here: combo with BGB IC20) was 29%, the inhibition ([16]; measured here: combo with cisplatin IC20) was 13.3% and the inhibition ([17]; at 0.5 µM) was -20% (inactive). For the same compound, the inhibition ([17]; cisplatin combination, at 0.5 µM) was -18.3%, the inhibition ([17]; cisplatin combination, at 5 µM) was 37.6% and the inhibition ([17]; measured here: BGB IC40 combination 0.05 uM, at 0.05 µM) was -77.9%. The inhibition ([17]; single agent, at 5 µM) was 101%, the inhibition ([18]; at 0.5 µM) was -5.3% (inactive) and the inhibition ([18]; cisplatin combo, at 5 µM) was 84.6%. The inhibition ([18]; measured here: BGB IC40 combination, at 0.05 µM) was -18.9%, the inhibition [18, 23] was 32.1% and the inhibition ([18]; single agent, at 5 µM) was 87.5%. The inhibition ([19]; at 0.5 µM) was 17.4% (inactive), the inhibition [19, 21] was 16.9% and the inhibition [19, 22] was 16.4%. It also gave an inhibition ([19]; single agent, at 0.05 µM) of 9.09% and an inhibition ([19]; single agent, at 5 µM) of 99.7%.
